The results in this text go back to PubChem BioAssay (EPA / NIEHS).

Activity calls are given as the source filed them. The calls were made as follows: active = hit-call score of the fitted dose curve at least 0.9, where 1 is the maximum; inactive = score below 0.9.

The target in test [1] is CCAAT/enhancer-binding protein beta (Homo sapiens) (UniProt P17676). Nature of the test: ATG_C_EBP_CIS: Attagene CIS-FACTORIAL HepG2 Assay for human CCAAT/Enhancer Binding Protein (C/EBP) beta (AID 2282927). The settings on record: HepG2 Attagene cis-factorial transcription factor reporter; actives raise or lower the signal. A digest of the protocol: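 Transiently transfected HepG2 (MRTU library, endogenous TF-driven promoters); 24 h dosing; total RNA → oligo(dT) RT → PCR → 6-FAM primer extension → HpaI digest → CE; fit bidirectionally vs DMSO.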

Test [2] in a line: ATG_CMV_CIS: Attagene CIS-FACTORIAL HepG2 Assay for human CMV (Internal Marker) (AID 2282928).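 Also: endpoint acts as a background internal control marker rather than a target.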 The note with it: HepG2 CMV promoter reporter, transcription factor profiling; actives raise or lower the signal. A digest of the protocol:
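After transient transfection of HepG2 with reporter transcription units driven by cis-regulatory promoters, cells receive test chemical for 24 h. Labeled reporter amplicons, digested with HpaI, are sized and quantified by capillary electrophoresis against DMSO.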

Test [3] in a line: ATG_DR4_LXR_CIS: Attagene CIS-FACTORIAL HepG2 Assay for human Liver X Receptor (LXR), DR4 submotif (AID 2282929). The settings on record: HepG2 Attagene DR4 cis-reporter, mRNA transcription; actives raise or lower the signal. Summed up:
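Cells were transfected with multiple reporter transcription units, exposed to chemicals for 24 hours, then lysed for RNA. Reporter mRNA induction was measured by RT-PCR with capillary electrophoresis detection and fitted in both directions relative to DMSO.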

Test [4] has as its target Aryl hydrocarbon receptor (Homo sapiens) (UniProt P35869). Nature of the test: ATG_Ahr_CIS: Attagene CIS-FACTORIAL HepG2 Assay for human Aryl Hydrocarbon Receptor (Ahr) (AID 2282930). The note with it: HepG2 AhR cis-factorial reporter transcription; actives raise or lower the signal. Summed up:
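Read-out: reporter mRNA quantified by RT-PCR with fluorescent primer extension and capillary electrophoresis. Human HepG2 liver cells carried transfected cis-promoter reporter units and were exposed to chemical for 24 h; gain or loss fitted relative to DMSO.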

The nature of test [5]: ATG_AP_1_CIS: Attagene CIS-FACTORIAL HepG2 Assay for human Activator Protein 1 (AP-1) (AID 2282931). The settings on record: HepG2 Attagene cis-factorial AP-1 reporter mRNA; actives raise or lower the signal. Summed up:
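Endogenous transcription-factor activity in human HepG2 liver cells is read through a cis-promoter reporter transcript, sampled 24 h after dosing. Detection uses RT-PCR with capillary electrophoresis; values come from bidirectional fitting relative to DMSO.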

Test [6] can be described thus: ATG_AP_2_CIS: Attagene CIS-FACTORIAL HepG2 Assay for human Activator Protein 2 (AP-2) (AID 2282932). The note with it: HepG2 AP-2 cis-reporter, Attagene transcription factor profiling; actives raise or lower the signal. Summed up:
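HepG2 cells transiently transfected with cis-element reporter units and exposed for 24 h. Reporter mRNA measured by RT-PCR, FAM labelling, HpaI digestion and capillary electrophoresis. Changes in either direction fitted relative to DMSO.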

Test [7] in a line: ATG_BRE_CIS: Attagene CIS-FACTORIAL HepG2 Assay for human Bone Morphogenetic Protein (BMP) Response Element (BRE) (AID 2282933). The note with it: HepG2 BMP response element reporter, Attagene transcription factor profiling; actives raise or lower the signal. Summed up: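 HepG2 cells transiently transfected with CIS reporter units (endogenous TF activity, BMP response element), dosed 24 h. Reporter mRNA quantified by RT-PCR, fluorescent labelling and capillary electrophoresis; bidirectional fit vs DMSO baseline.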

Test [8] has as its target Retinoic acid receptor alpha (Homo sapiens) (UniProt P10276). Nature of the test: ATG_DR5_RAR_CIS: Attagene CIS-FACTORIAL HepG2 Assay for human Retinoic Acid Receptor Alpha (RARE), DR5 submotif (AID 2282934). The note with it: HepG2 Attagene cis-factorial RARE DR5 reporter, mRNA; actives raise or lower the signal. Summed up: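 Read-out: DR5-driven reporter transcript measured by RT-PCR, 6-FAM primer extension, HpaI digest and capillary electrophoresis. Human HepG2 liver cells carry transiently transfected cis-element reporter constructs; dosing lasts 24 h. Gain or loss of signal fitted against DMSO baseline.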

Test [9] is described as follows: ATG_E_Box_CIS: Attagene CIS-FACTORIAL HepG2 Assay for human Enhancer Box (E-box) (AID 2282936). The settings on record: HepG2 E-box cis-reporter transcription, actives raise or lower the signal. A digest of the protocol: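 HepG2 cells transiently transfected with multiplexed cis-element reporter units, dosed 24 h; reporter mRNA quantified by RT-PCR, 6-FAM labelling, HpaI digestion and capillary electrophoresis. E-box (USF1) signal fitted bidirectionally vs DMSO.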

A short description of test [10]: ATG_M_61_CIS: Attagene CIS-FACTORIAL HepG2 Assay for M61 Transcription Factor (Internal Marker) (AID 2282937). The note with it: HepG2 Attagene CIS-FACTORIAL M61 internal marker reporter; actives raise or lower the signal. Summed up:
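Cells were transfected with reporter units under cis-regulatory promoters, treated with chemicals for 24 h, then lysed for RNA. Reporter transcripts were quantified by RT-PCR and capillary electrophoresis, and activity was fitted bidirectionally against DMSO.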

Test [11] is described as follows: ATG_M_19_CIS: Attagene CIS-FACTORIAL HepG2 Assay for M19 Transcription Factor (Internal Marker) (AID 2282939). The note with it: HepG2 Attagene CIS-FACTORIAL M19 internal marker reporter; actives raise or lower the signal. Summed up:
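HepG2 cells transiently transfected with cis-regulated multiplexed reporter units, dosed 24 h. Reporter mRNA quantified by RT-PCR and capillary electrophoresis; internal background marker fitted bidirectionally versus DMSO.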

Test [12] can be described thus: ATG_Ets_CIS: Attagene CIS-FACTORIAL HepG2 Assay for human Erythroblast Transformation Specific (ETS) (AID 2282941). The settings on record: HepG2 ETS cis-reporter transcription, actives raise or lower the signal. A digest of the protocol: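 Human HepG2 hepatoma cells were transiently transfected with promoter-driven reporter constructs and treated for 24 hours. Reporter transcripts were quantified by RT-PCR with fluorescent primer extension; bidirectional curve fitting used DMSO as reference.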

In test [13] the target is Hepatocyte nuclear factor 3-beta (Homo sapiens) (UniProt Q9Y261). The test is described as follows: ATG_FoxA2_CIS: Attagene CIS-FACTORIAL HepG2 Assay for human Forkhead box A2 (FOXA2) (AID 2282942). The note with it: HepG2 cis-reporter transcription factor activity, 24 h; actives raise or lower the signal. A digest of the protocol: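 Endogenous transcription factor activity was read in HepG2 cells carrying transiently transfected cis-promoter reporter units. After 24 h dosing, reporter mRNA was quantified by RT-PCR and capillary electrophoresis, and values fitted bidirectionally versus DMSO.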

A short description of test [14]: ATG_FoxO_CIS: Attagene CIS-FACTORIAL HepG2 Assay for human Forkhead box O (FoxO) (AID 2282943). The note with it: HepG2 Attagene cis-reporter, FoxO element, mRNA; actives raise or lower the signal. A digest of the protocol:
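Read-out: fluorescence of 6-FAM-labelled reporter cDNA fragments resolved by capillary electrophoresis. Transiently transfected HepG2 cells were dosed for 24 h; activity fitted in both directions relative to DMSO controls.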

Test [15] is described as follows: ATG_GLI_CIS: Attagene CIS-FACTORIAL HepG2 Assay for human Zinc Finger Protein GLI1 (AID 2282945). The settings on record: HepG2, Attagene cis-factorial reporter mRNA, GLI element; actives raise or lower the signal. Summed up: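 Transiently transfected HepG2 cells report endogenous transcription factor activity via cis-element-driven reporter units. After 24 h compound exposure, reporter mRNA was measured by RT-PCR with capillary electrophoresis; bidirectional fitting against DMSO baseline.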

Test [16] addresses Bile acid receptor (Homo sapiens) (UniProt Q96RI1). Nature of the test: ATG_IR1_CIS: Attagene CIS-FACTORIAL HepG2 Assay for human Nuclear Receptor Subfamily 1 Group H Member 4 (NR1H4), IR1 submotif (AID 2282946). The note with it: IR1 reporter transcription, actives raise or lower the signal. A digest of the protocol:
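HepG2 cells transiently transfected with multiple cis-promoter-driven reporter units to measure endogenous transcription factor activity; 24 h exposure. Reporter mRNA read by RT-PCR, FAM labelling, HpaI digestion and capillary electrophoresis. Bidirectional fit versus DMSO.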

Test [17] deals with Transcription factor E2F1 (Homo sapiens) (UniProt Q01094). Nature of the test: ATG_E2F_CIS: Attagene CIS-FACTORIAL HepG2 Assay for human E2F Transcription Factor 1 (AID 2282935). The settings on record: HepG2 Attagene cis-reporter, E2F reporter RNA transcripts; actives raise or lower the signal. A digest of the protocol:
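Endogenous E2F1 activity read through cis-promoter reporter units transfected into HepG2. After 24 h compound treatment, reporter mRNA measured by RT-PCR, HpaI digestion and capillary electrophoresis. Bidirectional fit versus DMSO.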

A short description of test [18]: ATG_EGR_CIS: Attagene CIS-FACTORIAL HepG2 Assay for human Early Growth Response 1 (EGR1) (AID 2282938). The note with it: HepG2 Attagene CIS-FACTORIAL EGR reporter mRNA; actives raise or lower the signal. Summed up:
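Endogenous TF activity in HepG2 liver cells was gauged through cis-promoter reporter constructs transiently transfected. After 24 h dosing, reporter mRNA was quantified by RT-PCR and capillary electrophoresis, and curves fitted in both directions versus DMSO.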

Test [19] can be described thus: ATG_GATA_CIS: Attagene CIS-FACTORIAL HepG2 Assay for human GATA Binding Protein (AID 2282944). The settings on record: HepG2 GATA cis-element reporter, Attagene multiplex mRNA; actives raise or lower the signal. A digest of the protocol: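 HepG2 cells transiently transfected with multiplexed cis-element reporter units measure endogenous GATA activity; after 24 h compound exposure, reporter mRNA quantified by RT-PCR and capillary electrophoresis. Changes fitted in both directions vs DMSO.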

Chain of CCAAT/enhancer-binding protein beta (Homo sapiens) (P17676 whole entry, looked up): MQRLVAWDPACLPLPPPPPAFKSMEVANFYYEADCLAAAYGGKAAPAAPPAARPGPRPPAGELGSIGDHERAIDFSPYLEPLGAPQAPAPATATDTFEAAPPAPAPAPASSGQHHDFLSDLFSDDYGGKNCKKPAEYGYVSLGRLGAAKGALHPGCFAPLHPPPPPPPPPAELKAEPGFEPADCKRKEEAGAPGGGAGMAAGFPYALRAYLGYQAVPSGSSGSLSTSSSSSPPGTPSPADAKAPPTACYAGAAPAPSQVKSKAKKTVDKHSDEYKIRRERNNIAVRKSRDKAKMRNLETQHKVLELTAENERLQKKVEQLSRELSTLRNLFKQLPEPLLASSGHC
Chain of Bile acid receptor (Homo sapiens) (Q96RI1 whole entry, looked up): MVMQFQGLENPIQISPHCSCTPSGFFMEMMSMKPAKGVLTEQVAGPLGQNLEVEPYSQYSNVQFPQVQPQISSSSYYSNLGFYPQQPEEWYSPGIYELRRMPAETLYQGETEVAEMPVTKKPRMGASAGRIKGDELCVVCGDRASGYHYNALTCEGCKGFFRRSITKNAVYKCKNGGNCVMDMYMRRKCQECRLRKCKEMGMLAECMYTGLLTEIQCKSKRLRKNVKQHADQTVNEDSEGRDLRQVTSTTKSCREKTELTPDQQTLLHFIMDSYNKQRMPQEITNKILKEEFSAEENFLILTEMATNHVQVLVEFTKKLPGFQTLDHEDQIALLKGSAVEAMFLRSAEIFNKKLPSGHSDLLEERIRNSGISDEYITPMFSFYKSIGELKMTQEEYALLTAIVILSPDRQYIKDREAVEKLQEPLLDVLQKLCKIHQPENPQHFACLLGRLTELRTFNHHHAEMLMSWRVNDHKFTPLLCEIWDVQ
Chain of Retinoic acid receptor alpha (Homo sapiens) (P10276 whole entry, looked up): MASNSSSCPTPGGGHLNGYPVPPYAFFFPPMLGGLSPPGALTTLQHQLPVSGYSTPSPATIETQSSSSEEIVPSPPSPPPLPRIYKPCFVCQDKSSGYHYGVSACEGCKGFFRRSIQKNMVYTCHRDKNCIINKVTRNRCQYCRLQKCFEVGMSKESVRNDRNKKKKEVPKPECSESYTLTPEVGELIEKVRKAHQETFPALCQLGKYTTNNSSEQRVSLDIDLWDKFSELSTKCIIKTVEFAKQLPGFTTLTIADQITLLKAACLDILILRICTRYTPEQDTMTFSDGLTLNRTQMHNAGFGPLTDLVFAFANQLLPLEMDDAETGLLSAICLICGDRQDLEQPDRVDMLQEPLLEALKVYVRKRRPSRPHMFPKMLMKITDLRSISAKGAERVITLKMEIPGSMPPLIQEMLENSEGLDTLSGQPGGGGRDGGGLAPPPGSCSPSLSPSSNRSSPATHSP
Chain of Aryl hydrocarbon receptor (Homo sapiens) (P35869 whole entry, looked up): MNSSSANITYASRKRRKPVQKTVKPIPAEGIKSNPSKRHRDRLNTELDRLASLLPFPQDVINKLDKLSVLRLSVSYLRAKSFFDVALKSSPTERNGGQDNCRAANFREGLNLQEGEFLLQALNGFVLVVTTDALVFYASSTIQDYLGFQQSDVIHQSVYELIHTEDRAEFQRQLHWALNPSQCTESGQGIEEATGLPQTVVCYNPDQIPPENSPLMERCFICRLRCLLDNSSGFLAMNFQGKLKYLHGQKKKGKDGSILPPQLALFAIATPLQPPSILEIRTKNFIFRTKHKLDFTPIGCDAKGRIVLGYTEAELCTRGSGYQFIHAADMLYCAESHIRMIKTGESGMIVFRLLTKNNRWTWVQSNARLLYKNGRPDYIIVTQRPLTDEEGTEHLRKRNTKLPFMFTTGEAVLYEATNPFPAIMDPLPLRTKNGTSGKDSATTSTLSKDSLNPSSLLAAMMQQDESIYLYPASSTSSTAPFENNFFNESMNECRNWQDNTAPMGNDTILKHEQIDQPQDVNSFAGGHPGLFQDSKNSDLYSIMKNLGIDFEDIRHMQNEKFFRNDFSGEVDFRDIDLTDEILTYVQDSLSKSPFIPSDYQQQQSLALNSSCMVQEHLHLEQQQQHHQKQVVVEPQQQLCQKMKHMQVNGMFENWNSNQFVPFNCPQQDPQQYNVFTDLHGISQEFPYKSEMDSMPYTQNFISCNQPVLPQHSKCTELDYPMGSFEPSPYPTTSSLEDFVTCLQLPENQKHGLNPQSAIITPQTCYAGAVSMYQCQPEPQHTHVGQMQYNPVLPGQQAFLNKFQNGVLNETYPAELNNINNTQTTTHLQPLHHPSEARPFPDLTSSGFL
Chain of Hepatocyte nuclear factor 3-beta (Homo sapiens) (Q9Y261 whole entry, looked up): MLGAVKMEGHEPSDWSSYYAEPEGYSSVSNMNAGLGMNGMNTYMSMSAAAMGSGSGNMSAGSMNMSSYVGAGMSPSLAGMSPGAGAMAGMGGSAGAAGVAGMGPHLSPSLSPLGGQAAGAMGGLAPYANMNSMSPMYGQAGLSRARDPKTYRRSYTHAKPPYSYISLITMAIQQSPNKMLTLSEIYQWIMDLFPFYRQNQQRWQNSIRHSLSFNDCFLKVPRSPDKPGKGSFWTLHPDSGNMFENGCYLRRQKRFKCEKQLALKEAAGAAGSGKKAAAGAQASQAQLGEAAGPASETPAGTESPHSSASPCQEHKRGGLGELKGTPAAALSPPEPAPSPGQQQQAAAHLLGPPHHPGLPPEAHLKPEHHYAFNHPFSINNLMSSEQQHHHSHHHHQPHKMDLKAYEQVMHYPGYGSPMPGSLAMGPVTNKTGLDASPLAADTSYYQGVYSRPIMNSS
Chain of Transcription factor E2F1 (Homo sapiens) (Q01094 whole entry, looked up): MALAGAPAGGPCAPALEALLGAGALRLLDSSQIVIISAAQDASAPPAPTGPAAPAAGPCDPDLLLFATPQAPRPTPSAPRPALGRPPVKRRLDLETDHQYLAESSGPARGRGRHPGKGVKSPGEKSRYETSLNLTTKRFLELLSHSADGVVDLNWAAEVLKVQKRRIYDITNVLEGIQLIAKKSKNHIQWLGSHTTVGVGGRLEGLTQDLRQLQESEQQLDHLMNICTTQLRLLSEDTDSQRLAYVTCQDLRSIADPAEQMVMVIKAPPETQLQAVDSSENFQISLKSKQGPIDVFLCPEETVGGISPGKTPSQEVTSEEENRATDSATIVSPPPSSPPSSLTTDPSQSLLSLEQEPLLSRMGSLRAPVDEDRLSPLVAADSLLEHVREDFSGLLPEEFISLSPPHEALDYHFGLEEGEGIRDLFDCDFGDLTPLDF

As to `CC(=O)C(C)O` (stereo unspecified), the outcome in test [1], in [2], in test [3], in [4], in test [5] and in [6] was inactive. Besides, the call in test [7], in [8], in test [9], in test [10], in test [11] and in test [12] was inactive. Moreover, the outcome in [13], in test [14], in test [15] and in [16] was inactive.
Usually AC50 stands for the midpoint of the concentration-response curve, whichever way the signal moves. For `Cc1ccc(OC(=O)c2ccccc2O)cc1`, the outcome in test [1], in test [2], in [3], in [4], in [7] and in test [8] was inactive. The result in test [17], in test [9], in [10], in test [18], in test [11] and in test [12] was inactive. Also, the molecule was called inactive in [13], in [14] and in [15]. Also, in test [5], the AC50 is 122 µM (active).
Turning to `O=C(Nc1ccc2c(c1)Cc1ccccc1-2)C(F)(F)F`, the outcome in test [1], in test [2], in test [3], in test [5], in [6] and in [7] was inactive. Also, the outcome in test [8], in test [17], in [9], in test [10], in test [18] and in test [11] was inactive. Besides, the molecule was called inactive in [12], in test [15] and in test [16]. In addition, the AC50 in test [4] is 10.2 µM (active).
In the case of `CCCCCCCCC=CCCCCCCCC1=NCCN1CCO`, the outcome in test [1], in test [4], in test [6], in test [7], in [8] and in test [10] was inactive. In addition, the molecule was called inactive in [11], in test [14], in test [19] and in [15]. The AC50 in test [2] is 48.2 µM (active); in test [3], 40.6 µM (active); in test [5], 100 µM (active); in test [17] it was 26.1 µM (active); in [9], 26.7 µM (active); in [12], 126 µM (active). Further, the AC50 in test [13] was 25.7 µM (active); in test [16] it was 26.1 µM (active).
